Data: PMC7862700, “An all-to-all approach to the identification of sequence-specific readers for epigenetic DNA modifications on cytosine”

Tests used:
Assay in all cases: DAPPL (digital affinity profiling via proximity ligation, sequencing); 10 mM Tris-HCl pH 7.5, 50 mM NaCl, 1 mM DTT, 4% glycerol, room temperature, 30 min; GST-TFs on glutathione beads, 16-mer random dsDNA library, 0.1% formaldehyde crosslink after washing; high values mean tight binding
FLI1 = target: T1, FLI1 (Homo sapiens, UniProt Q01543 1-452); details: protein: recombinant; tags: N-terminal GST; dsDNA, one strand shown
T1 sequence: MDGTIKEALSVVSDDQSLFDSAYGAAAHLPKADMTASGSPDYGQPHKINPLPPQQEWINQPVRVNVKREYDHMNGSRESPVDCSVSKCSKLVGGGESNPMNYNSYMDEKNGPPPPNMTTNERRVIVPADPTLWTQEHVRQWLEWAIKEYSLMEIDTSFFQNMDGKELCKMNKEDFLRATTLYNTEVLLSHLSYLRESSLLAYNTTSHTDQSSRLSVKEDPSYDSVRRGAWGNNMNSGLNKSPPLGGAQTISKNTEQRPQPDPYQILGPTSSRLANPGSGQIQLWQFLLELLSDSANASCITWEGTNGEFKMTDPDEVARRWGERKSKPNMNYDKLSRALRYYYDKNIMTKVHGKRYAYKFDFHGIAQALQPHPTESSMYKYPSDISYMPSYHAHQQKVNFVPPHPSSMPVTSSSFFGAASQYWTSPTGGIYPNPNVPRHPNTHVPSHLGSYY
How it was run: (§1)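 Beads coated with glutathione captured GST-fused human transcription factors that had been expressed in yeast, and the factors were then given DNA barcodes and pooled with a tag-only sample. The pools were incubated with 200 nmole of a random double-stranded 16-mer DNA library in Tris/NaCl/DTT/glycerol buffer for 30 min at room temperature, washed, crosslinked with 0.1% formaldehyde and proximity-ligated with BsaI/T4 ligase at 37 °C for 1 h. PCR amplification and Illumina NextSeq500 sequencing came last. Binding signal is each hexamer's read frequency for a factor divided by its frequency for the tag-only sample.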

ELK1 = target: T2, ELK1 (Homo sapiens, UniProt P19419 1-428); details: protein: recombinant; tags: N-terminal GST; dsDNA, one strand shown
T2 sequence: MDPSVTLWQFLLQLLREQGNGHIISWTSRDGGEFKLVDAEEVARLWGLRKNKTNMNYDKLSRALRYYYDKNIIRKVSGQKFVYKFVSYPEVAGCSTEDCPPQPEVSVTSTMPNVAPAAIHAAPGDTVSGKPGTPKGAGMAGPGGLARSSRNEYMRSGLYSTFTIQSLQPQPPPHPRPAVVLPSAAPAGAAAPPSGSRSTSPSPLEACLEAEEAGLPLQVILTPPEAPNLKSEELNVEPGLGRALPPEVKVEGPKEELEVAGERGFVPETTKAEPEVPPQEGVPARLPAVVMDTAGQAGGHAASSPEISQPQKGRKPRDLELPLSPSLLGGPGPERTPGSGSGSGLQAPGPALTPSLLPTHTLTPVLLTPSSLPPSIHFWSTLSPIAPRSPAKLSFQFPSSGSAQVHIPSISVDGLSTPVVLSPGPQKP
How it was run: as §1

GABPA = target: T3, GABPA (Homo sapiens, UniProt Q06546 1-454); details: protein: recombinant; tags: N-terminal GST; dsDNA, one strand shown
T3 sequence: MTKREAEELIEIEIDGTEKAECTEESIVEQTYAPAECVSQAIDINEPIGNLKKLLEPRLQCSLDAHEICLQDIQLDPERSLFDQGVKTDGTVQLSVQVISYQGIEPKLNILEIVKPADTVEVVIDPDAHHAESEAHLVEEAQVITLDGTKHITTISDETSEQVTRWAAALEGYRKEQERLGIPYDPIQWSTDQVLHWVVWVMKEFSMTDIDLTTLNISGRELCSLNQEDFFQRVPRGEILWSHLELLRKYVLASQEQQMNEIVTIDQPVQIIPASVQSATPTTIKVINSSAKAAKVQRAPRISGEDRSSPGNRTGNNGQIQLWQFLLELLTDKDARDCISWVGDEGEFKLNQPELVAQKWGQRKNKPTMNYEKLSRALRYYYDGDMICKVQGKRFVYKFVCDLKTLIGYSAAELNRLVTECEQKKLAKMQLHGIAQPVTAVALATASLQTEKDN
How it was run: as §1

ERG = target: T4, ERG (Homo sapiens, UniProt P11308 1-479); details: protein: recombinant; tags: N-terminal GST; dsDNA, one strand shown
T4 sequence: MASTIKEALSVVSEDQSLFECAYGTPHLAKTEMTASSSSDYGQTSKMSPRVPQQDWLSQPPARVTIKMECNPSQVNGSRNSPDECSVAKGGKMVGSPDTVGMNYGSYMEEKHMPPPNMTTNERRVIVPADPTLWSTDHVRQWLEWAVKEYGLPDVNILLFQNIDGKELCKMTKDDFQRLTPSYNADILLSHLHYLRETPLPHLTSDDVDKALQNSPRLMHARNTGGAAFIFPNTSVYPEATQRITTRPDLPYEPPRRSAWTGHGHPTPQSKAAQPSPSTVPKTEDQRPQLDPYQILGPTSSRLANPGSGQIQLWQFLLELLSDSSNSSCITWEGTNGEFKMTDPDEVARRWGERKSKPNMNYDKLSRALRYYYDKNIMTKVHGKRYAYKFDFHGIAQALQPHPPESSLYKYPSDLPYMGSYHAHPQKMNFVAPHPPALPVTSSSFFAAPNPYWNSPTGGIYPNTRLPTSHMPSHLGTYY
How it was run: as §1

ELF1 = ELF1 (Homo sapiens, UniProt P32519 1-619); details: protein: recombinant; tags: N-terminal GST; dsDNA, one strand shown
How it was run: as §1

EHF = target: T5, EHF (Homo sapiens, UniProt Q9NZC4 1-300); details: protein: recombinant; tags: N-terminal GST; dsDNA, one strand shown
T5 sequence: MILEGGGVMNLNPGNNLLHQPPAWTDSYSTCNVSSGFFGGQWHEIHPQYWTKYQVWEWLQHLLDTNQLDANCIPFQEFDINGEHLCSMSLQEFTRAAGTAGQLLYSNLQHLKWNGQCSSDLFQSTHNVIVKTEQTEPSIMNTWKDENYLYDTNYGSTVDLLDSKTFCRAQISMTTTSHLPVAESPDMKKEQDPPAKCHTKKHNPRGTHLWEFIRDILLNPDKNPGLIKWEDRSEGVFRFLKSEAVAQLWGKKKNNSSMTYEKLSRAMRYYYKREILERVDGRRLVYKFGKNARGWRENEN
How it was run: as §1

SPI1 = SPI1 (Homo sapiens, UniProt P17947 1-270); details: protein: recombinant; tags: N-terminal GST; dsDNA, one strand shown
How it was run: as §1

SPIB = SPIB (Homo sapiens, UniProt Q01892 1-262); details: protein: recombinant; tags: N-terminal GST; dsDNA, one strand shown
How it was run: as §1

ELK3 = target: T6, ELK3 (Homo sapiens, UniProt P41970 1-407); details: protein: recombinant; tags: N-terminal GST; dsDNA, one strand shown
T6 sequence: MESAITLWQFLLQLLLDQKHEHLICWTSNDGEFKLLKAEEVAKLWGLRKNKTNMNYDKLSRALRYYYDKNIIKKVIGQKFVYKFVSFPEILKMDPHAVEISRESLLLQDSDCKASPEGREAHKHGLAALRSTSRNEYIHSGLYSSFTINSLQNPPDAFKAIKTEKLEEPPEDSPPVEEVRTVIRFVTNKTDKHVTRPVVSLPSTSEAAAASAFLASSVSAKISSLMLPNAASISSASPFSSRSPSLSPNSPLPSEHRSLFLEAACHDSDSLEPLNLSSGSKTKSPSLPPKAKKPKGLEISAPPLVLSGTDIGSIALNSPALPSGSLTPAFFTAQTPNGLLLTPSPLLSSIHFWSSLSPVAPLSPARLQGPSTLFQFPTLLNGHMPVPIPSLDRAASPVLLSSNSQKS
How it was run: as §1

FEV = target: T7, FEV (Homo sapiens, UniProt Q99581 1-238); details: protein: recombinant; tags: N-terminal GST; dsDNA, one strand shown
T7 sequence: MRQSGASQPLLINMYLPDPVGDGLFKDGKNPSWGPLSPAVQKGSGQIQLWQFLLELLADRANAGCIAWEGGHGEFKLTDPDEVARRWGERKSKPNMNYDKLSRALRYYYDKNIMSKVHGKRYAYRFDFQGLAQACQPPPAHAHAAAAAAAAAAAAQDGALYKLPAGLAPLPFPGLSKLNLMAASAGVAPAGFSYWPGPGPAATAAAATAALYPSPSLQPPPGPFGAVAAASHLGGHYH
How it was run: as §1

ETV5 = ETV5 (Homo sapiens, UniProt P41161 1-510); details: protein: recombinant; tags: N-terminal GST; dsDNA, one strand shown
How it was run: as §1

HSF1 = HSF1 (Homo sapiens, UniProt Q00613 1-529); details: protein: recombinant; tags: N-terminal GST; chain copies: 3; dsDNA, one strand shown
How it was run: as §1

SPIC = target: T8, SPIC (Homo sapiens, UniProt Q8N5J4 1-248); details: protein: recombinant; tags: N-terminal GST; dsDNA, one strand shown
T8 sequence: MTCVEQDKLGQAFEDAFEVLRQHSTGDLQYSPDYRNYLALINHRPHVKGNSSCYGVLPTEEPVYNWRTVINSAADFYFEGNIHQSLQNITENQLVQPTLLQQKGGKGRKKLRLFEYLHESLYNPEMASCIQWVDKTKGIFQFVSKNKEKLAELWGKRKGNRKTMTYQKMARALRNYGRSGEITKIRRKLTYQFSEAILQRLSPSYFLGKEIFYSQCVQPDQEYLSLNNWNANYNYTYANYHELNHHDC
How it was run: as §1

ELF4 = ELF4 (Homo sapiens, UniProt Q99607 1-663); details: protein: recombinant; tags: N-terminal GST; dsDNA, one strand shown
How it was run: as §1

ELK4 = target: T9, ELK4 (Homo sapiens, UniProt P28324-2 1-405); details: protein: recombinant; tags: N-terminal GST; dsDNA, one strand shown
T9 sequence: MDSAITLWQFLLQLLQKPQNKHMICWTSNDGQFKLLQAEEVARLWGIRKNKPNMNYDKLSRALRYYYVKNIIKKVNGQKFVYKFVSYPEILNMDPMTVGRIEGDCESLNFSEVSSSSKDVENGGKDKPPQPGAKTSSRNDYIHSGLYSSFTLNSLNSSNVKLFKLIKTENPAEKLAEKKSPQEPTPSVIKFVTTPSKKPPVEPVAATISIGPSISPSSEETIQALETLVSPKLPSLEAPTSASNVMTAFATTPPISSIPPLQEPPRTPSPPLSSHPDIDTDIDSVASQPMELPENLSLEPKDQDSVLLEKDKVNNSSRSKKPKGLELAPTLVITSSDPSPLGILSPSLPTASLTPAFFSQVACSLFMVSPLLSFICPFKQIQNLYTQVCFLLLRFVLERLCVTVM
How it was run: as §1

ETV2 = target: T10, ETV2 (Homo sapiens, UniProt O00321 1-342); details: protein: recombinant; tags: N-terminal GST; dsDNA, one strand shown
T10 sequence: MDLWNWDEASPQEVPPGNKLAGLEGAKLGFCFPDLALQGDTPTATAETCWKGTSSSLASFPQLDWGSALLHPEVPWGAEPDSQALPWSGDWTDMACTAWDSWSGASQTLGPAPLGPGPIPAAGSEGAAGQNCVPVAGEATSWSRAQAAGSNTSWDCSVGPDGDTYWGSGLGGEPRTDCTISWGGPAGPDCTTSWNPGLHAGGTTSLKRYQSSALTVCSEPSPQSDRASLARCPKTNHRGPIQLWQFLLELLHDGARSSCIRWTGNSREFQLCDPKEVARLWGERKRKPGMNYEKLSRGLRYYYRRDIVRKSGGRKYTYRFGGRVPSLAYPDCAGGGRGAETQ
How it was run: as §1

ELF3 = target: T11, ELF3 (Homo sapiens, UniProt P78545 1-371); details: protein: recombinant; tags: N-terminal GST; dsDNA, one strand shown
T11 sequence: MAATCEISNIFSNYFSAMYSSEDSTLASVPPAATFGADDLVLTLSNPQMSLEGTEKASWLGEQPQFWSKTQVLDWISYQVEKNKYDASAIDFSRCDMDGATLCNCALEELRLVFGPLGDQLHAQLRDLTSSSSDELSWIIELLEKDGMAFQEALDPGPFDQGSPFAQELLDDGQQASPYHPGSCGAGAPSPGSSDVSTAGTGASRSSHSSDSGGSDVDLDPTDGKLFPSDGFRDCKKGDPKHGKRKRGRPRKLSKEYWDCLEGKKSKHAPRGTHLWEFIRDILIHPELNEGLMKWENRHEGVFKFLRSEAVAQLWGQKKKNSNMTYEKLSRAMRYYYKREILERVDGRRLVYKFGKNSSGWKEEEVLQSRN
How it was run: as §1

CRX = CRX (Homo sapiens, UniProt O43186 1-299); details: protein: recombinant; tags: N-terminal GST; dsDNA, one strand shown
How it was run: as §1

ETV1 = ETV1 (Homo sapiens, UniProt P50549 1-477); details: protein: recombinant; tags: N-terminal GST; dsDNA, one strand shown
How it was run: as §1

Chain of SPIB (Q01892 whole entry): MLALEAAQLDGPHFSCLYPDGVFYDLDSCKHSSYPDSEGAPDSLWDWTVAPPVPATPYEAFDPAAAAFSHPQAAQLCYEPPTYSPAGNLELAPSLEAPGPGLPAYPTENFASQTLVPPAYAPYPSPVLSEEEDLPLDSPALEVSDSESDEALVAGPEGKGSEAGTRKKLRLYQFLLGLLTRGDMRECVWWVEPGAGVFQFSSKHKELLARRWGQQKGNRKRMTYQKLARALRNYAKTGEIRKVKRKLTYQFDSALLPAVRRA
Chain of CRX (O43186 whole entry): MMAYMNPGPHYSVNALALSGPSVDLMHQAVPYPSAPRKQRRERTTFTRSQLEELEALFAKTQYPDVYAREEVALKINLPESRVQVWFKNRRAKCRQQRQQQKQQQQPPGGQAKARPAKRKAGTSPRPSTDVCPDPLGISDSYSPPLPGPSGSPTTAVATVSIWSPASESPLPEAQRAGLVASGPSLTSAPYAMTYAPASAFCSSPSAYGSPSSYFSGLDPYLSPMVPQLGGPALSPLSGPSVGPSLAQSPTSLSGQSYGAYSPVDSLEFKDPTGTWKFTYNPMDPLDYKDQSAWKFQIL
Chain of HSF1 (Q00613 whole entry): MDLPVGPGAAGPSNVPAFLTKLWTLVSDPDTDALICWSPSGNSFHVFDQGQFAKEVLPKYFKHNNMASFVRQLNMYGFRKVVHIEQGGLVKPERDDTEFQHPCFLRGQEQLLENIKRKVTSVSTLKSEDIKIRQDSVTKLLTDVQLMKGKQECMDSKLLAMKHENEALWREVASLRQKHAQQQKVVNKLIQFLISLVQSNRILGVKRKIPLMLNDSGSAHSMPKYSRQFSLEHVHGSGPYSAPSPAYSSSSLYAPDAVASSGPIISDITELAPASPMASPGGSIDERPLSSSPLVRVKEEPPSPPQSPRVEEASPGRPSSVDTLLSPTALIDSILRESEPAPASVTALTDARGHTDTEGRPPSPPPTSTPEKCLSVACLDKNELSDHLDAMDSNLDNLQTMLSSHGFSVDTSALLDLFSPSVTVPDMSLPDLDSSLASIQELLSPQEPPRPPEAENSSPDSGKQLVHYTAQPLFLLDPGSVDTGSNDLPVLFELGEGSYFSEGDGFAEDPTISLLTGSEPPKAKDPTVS
Chain of ELF4 (Q99607 whole entry): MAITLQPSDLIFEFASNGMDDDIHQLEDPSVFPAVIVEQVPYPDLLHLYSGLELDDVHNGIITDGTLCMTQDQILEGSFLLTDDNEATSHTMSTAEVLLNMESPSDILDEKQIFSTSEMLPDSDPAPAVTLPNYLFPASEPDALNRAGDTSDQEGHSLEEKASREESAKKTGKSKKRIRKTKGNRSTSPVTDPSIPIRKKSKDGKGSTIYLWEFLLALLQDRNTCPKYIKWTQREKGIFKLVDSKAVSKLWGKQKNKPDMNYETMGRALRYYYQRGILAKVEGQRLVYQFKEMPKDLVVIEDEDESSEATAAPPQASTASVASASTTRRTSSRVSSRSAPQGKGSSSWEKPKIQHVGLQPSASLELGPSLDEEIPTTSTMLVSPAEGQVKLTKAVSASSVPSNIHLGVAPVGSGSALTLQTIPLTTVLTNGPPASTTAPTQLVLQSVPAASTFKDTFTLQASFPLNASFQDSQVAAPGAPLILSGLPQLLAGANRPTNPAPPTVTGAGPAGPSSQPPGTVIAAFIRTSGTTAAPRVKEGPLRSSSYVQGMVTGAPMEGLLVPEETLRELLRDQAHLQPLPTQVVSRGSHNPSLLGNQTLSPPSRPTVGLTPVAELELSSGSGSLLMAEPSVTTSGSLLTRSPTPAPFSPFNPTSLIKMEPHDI
Chain of ELF1 (P32519 whole entry): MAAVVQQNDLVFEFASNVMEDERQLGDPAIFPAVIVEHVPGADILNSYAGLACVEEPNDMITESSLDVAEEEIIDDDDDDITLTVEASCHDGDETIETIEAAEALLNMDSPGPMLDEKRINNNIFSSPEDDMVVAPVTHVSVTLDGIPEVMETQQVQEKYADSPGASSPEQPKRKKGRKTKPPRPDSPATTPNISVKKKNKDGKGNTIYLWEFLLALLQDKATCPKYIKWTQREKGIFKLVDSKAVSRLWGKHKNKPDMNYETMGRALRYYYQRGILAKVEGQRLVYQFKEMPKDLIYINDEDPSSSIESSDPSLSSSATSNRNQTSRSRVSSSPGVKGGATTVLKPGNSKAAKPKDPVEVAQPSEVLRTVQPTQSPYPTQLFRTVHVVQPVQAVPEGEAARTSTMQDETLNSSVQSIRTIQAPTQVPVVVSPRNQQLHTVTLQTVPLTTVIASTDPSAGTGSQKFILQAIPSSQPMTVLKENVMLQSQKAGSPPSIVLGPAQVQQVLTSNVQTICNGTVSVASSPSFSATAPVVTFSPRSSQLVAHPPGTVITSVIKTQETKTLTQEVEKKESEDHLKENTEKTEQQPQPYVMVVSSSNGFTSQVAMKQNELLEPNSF
Chain of ETV1 (P50549 whole entry): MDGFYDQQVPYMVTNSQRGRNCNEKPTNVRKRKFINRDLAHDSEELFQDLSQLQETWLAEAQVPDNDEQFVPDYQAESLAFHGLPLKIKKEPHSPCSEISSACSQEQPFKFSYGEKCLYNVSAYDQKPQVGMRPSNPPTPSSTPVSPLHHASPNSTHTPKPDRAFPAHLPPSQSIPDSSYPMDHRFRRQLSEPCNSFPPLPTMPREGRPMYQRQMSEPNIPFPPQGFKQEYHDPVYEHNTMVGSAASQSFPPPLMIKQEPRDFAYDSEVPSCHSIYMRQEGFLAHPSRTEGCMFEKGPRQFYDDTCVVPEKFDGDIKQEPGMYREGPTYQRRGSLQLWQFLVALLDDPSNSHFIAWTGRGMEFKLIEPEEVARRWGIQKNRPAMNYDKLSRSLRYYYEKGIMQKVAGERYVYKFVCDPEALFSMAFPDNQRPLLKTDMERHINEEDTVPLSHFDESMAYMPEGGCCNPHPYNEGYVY
Chain of ETV5 (P41161 whole entry): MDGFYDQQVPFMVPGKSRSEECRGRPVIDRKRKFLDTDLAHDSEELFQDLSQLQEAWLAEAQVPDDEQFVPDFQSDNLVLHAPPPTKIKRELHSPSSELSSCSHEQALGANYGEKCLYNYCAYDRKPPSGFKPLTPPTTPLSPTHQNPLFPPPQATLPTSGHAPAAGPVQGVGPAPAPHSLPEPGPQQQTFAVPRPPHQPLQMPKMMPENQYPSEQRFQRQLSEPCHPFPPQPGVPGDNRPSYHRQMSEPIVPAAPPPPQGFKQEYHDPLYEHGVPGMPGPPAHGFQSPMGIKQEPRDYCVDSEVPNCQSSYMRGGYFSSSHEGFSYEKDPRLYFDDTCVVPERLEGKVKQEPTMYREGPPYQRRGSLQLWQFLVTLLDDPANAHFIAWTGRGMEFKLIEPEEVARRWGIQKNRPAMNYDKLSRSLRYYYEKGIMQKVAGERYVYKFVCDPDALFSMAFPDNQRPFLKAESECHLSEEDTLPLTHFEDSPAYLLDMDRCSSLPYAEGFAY

## CTTCTC
FLI1
  binding signal: 1.38 fold enrichment (6-mer frequency, TF over GST control)
ELK1
  binding signal: 1.39 fold enrichment (6-mer frequency, TF over GST control)
GABPA
  binding signal: 1.39 fold enrichment (6-mer frequency, TF over GST control)
ERG
  binding signal: 1.3 fold enrichment (6-mer frequency, TF over GST control)
ELF1
  binding signal: 1.41 fold enrichment (6-mer frequency, TF over GST control)
EHF
  binding signal: 1.37 fold enrichment (6-mer frequency, TF over GST control)
SPI1
  binding signal: 1.4 fold enrichment (6-mer frequency, TF over GST control)
SPIB
  binding signal: 1.34 fold enrichment (6-mer frequency, TF over GST control)
ELK3
  binding signal: 1.39 fold enrichment (6-mer frequency, TF over GST control)
FEV
  binding signal: 1.35 fold enrichment (6-mer frequency, TF over GST control)
ETV5
  binding signal: 1.27 fold enrichment (6-mer frequency, TF over GST control)
HSF1
  binding signal: 2.19 fold enrichment (6-mer frequency, TF over GST control)
SPIC
  binding signal: 1.55 fold enrichment (6-mer frequency, TF over GST control)
ELF4
  binding signal: 1.39 fold enrichment (6-mer frequency, TF over GST control)
ELK4
  binding signal: 1.42 fold enrichment (6-mer frequency, TF over GST control)
ETV2
  binding signal: 1.39 fold enrichment (6-mer frequency, TF over GST control)
ELF3
  binding signal: 1.47 fold enrichment (6-mer frequency, TF over GST control)
CRX
  binding signal: 1.56 fold enrichment (6-mer frequency, TF over GST control)
ETV1
  binding signal: 1.39 fold enrichment (6-mer frequency, TF over GST control)
